PubChem BioAssay AID493194 (Broad Institute, 2011)
Entries with a potency or affinity are not part of this list. Results filed as inconclusive are left out. Calls of active or inactive are those of the source.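 How the source made its calls: active means a valid curve of falling signal whose half-effect concentration is at most ten times the top tested dose; inconclusive means flat curve at 30 to 70% inhibition, or poor fit; inactive means signal rise, flat within 30%, or potency beyond limit.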

Target: Scavenger receptor class B member 1 (Mus musculus) (UniProt Q61009)
Assay: inhibitors of SR-BI mediated HDL lipid uptake, dose response, ldlA[mSR-BI] cells, fluorescence, cherry pick (AID 493194);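 further: CHO cells lacking LDL receptor and overexpressing mouse SR-BI; cellular uptake of fluorescently labeled HDL measured as cell fluorescence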
Conditions: CHO ldlA[mSR-BI] DiI-HDL uptake fluorescence, 3 h; series mostly up to 35 µM

Scavenger receptor class B member 1 (Mus musculus), sequence (Q61009 whole entry, looked up): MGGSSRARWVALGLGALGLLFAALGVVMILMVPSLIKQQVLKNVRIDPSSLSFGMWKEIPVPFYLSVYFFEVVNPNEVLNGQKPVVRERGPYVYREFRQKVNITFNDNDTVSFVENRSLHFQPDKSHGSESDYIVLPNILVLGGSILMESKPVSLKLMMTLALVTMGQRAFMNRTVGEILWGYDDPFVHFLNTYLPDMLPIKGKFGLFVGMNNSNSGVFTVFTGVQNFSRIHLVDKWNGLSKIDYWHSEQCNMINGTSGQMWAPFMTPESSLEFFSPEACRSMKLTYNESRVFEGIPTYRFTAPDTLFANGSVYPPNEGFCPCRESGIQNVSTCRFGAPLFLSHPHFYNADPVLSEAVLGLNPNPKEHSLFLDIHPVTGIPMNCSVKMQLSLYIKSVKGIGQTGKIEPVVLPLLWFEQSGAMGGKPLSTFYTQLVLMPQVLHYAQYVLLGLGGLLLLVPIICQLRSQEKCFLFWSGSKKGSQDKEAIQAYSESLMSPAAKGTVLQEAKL

outcome, inactive:
COc1ccccc1-n1cnc2cc(NCc3ccco3)ccc21, CN(C(=O)COC(=O)c1c[nH]c(=O)[nH]c1=O)C1CCCCC1, COc1ccccc1C(=O)NCCn1cc(SCC(=O)Nc2nnc(C)s2)c2ccccc21, CCC(=O)Nc1ccc(Cl)c(NC(=O)c2cccc(OC)c2)c1, CC(=O)c1c(C)[nH]c(C(=O)OCc2nc3ccsc3c(=O)[nH]2)c1C, COc1ccc(OCC(O)Cn2c(Nc3cccc(C)c3)nc3c2c(=O)n(C)c(=O)n3C)cc1 (centres undefined), COc1cccc2c1cc1c(=O)n(CC(=O)N3CCN(c4cccc(C)c4C)CC3)nc(C)n12, Cc1ccc(-c2sc(-c3ccccc3)nc2CC(=O)Nc2ccccc2F)cc1, CN(C(=O)COn1nnc2ccc(S(=O)(=O)N3CCOCC3)cc21)c1ccccc1, CN(C(=O)COC(=O)CCc1c[nH]c2ccccc12)c1ccccc1, O=C(Nc1ccccc1F)c1ccc2c(c1)CCN2S(=O)(=O)c1ccccc1, O=C(NCCn1cc(SCC(=O)N2CCOCC2)c2ccccc21)c1c(F)cccc1F, CCCCC(=O)Nc1cccc(NC(=O)c2ccccc2Br)c1, O=C(Nc1cccc(-c2cn3c(n2)SCC3)c1)c1ccc2ccccc2n1, Cc1nc(NCc2cccnc2)c2c3c(sc2n1)CC(C)CC3 (centres undefined), COc1ccc(C2/C=C\CN(S(=O)(=O)c3ccc(C)cc3)CC(=O)N2Cc2ccc(F)cc2)cc1 (centres undefined), COc1ccccc1NC(=O)CN1CCN(CC(=O)Nc2ccc(C)c(F)c2)CC1, COc1cc(OC)cc(C(=O)N[C@H](C(=O)Nc2nc(-c3cc(OC)ccc3OC)cs2)C(C)C)c1, CCOC(=O)Nc1ccc2c(c1)N(C(=O)C(C)N1CCCC1)c1ccccc1CC2 (centres undefined), O=C(/C=C/c1ccco1)Nc1cccc(NC(=O)/C=C/c2ccco2)n1, CN(Cc1ccc(OC(F)F)cc1)C(=O)c1ccccc1Sc1ccccc1C#N, CCOC(=O)c1c(C)n(-c2ccc(C)cc2)c2c(CC(C)=O)c(Br)c(OC)c(O)c12, CCOc1ccccc1CNC(=O)C1CCN(C(=O)c2sccc2-n2cccc2)CC1, Cc1ccc(-c2cc(C(=O)Nc3sc4c(c3C(=O)NCc3ccco3)CCC4)[nH]n2)c(O)c1, CCSCC1COC(c2cccn2Cc2ccc(C)cc2)=N1 (centres undefined), CCOC(=O)CSc1c(-c2ccc(Cl)cc2)[nH]c2ccccc12, CC(C)C(=O)Nc1nc(-c2ccc3c(c2)CCN3C(=O)C2CC2)cs1, O=c1cc(N2CCCCC2)c(-c2ccccc2)nn1Cc1cccc(F)c1, COc1ccc(C(=O)CSc2nnc(CNC(=O)c3ccc(S(=O)(=O)N(C)C)cc3)o2)cc1, Cc1cc(N(C)C(=O)c2ccc3c(c2)S(=O)(=O)c2cc(Cl)ccc2C3=O)c(C(F)(F)F)o1, COc1ccc([C@H]2/C=C\CN(S(=O)(=O)c3ccc4ccccc4c3)[C@@H](C)C(=O)N2Cc2ccc(F)cc2)cc1, COC(=O)c1c(C)[nH]c(C(=O)C(C)OC(=O)C2CC(=O)N(c3ccc(C)cc3)C2)c1C (centres undefined), Cn1c(C(=O)N2CCC(C(=O)N3CCN(Cc4ccc5c(c4)OCO5)CC3)CC2)cc2sccc21, O=C(c1ccc(S(=O)(=O)NCc2ccco2)cc1)N1CCN(Cc2ccc3c(c2)OCO3)CC1, CCCOc1ccc(C(=O)Nc2ccc(S(=O)(=O)N3C[C@@H]4C[C@@H](C3)c3cccc(=O)n3C4)cc2)cc1, CNC(=O)c1ccc(Nc2nnc(-c3ccc(O)cc3)c3ccccc23)cc1, CC(=O)Nc1c(I)c(C(=O)N[C@H]2C(O)O[C@H](CO)[C@@H](O)[C@@H]2O)c(I)c(N(C)C(C)=O)c1I (some centres undefined), O=C(Nc1cccc(NC(=O)c2ccccc2[N+](=O)[O-])c1)c1ccccc1Cl, Cc1c(C(=O)Nc2ccc(Cl)cc2)c2ccccn2c1CCc1ccncc1
